G9a inh: inhibitors of human histone lysine methyltransferase G9a; 350,000 compounds, 8.8% hits; G9a H3K9 monomethylation, AlphaScreen, 2 h; Q96KQ7; Potency, µM (top dose mostly 102 µM), for inactives: top-dose activity, negative = inhibition, usual class: inhibitors; also: potency is read from the fitted curve at half-maximal effect; % is scaled to controls: 0 for no effect and ±100 for the full control effect; nearly all actives have a fitted effect of over 75% in size
Target sequence (Q96KQ7 913-1193 limits assumed): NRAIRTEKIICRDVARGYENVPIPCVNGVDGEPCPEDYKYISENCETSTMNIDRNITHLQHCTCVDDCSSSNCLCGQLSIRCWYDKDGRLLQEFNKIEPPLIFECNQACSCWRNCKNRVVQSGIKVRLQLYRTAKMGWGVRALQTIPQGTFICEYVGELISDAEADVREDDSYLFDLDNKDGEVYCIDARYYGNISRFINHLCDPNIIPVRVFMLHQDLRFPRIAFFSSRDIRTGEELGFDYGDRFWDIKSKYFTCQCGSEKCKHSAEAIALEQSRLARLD
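Enzyme 20 nM + cpd, 15 min RT; add b-H3K9 pep 500 nM / SAM 20 uM; 2 h RT; anti-H3K9me1 Ab 0.5 ug/mL + SA donor / anti-rabbit acceptor beads 20 ug/mL each, 10 min; AlphaScreen read.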
BAZ2B block: blocks human BAZ2B. Q9UIF8. AlphaScreen BAZ2B-H3K14Ac peptide displacement. Potency, µM (highest dose often 114 µM), for the others: at the highest dose activity change, negative = inhibition, hits mostly inhibitors. 360,000 compounds, 4.4% hits. AID 504333; also: potency is read from the fitted curve at half-maximal effect; % is scaled to controls: 0 for no effect and ±100 for the full control effect; nearly all actives have a fitted effect of over 60% in size
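AlphaScreen displacement: compounds (up to 110uM) incubated 30 min at room temperature with a preformed 50 nM BAZ2B/50 nM biotinylated H3K14Ac peptide complex in PBS pH 7.4 with Tween-20. Donor and acceptor beads at 10 ug/mL final added, 20 min light-protected before reading.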
Six1-Eya2 blk: blocks human Six1 binding to Eya2; Q15475+O00167; AlphaScreen GST-Six1/His-Eya2 binding, biochemical; hits give low values; activity change, % (concentration not given with the values); 360,000 compounds, 0.56% hits; in the data active = activity change below about -65%; inconclusive = mostly about -30% to -63%; also: % is scaled to controls: 0 for no effect and ±100 for the full control effect
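Compounds are tested against tagged Six1 and Eya2 proteins bridged by glutathione donor and nickel acceptor beads; after a one-hour incubation at 37 °C without light, AlphaScreen emission is recorded.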
JMJD2A Tudor: JMJD2A Tudor domain (human) inhibition; Potency, µM (highest dose often 114 µM), inactives show top-dose activity change, negative = inhibition, usual class: inhibitors; 390,000 compounds, 4.4% hits; AlphaScreen JMJD2A-Tudor / H3K4me3 peptide binding; also: potency is read from the fitted curve at half-maximal effect; % is scaled to controls: 0 for no effect and ±100 for the full control effect; nearly all actives have a fitted effect of over 50% in size
HP1b binding inh: blocks HP1-beta chromodomain binding to methylated histone tails; Potency, µM (top dose mostly 114 µM), inactives show at the highest dose activity change, negative = inhibition, usual class: inhibitors; AlphaScreen HP1-beta / biotin-H3K9me3 peptide binding; P83916; 390,000 compounds, 0.56% hits; also: potency is read from the fitted curve at half-maximal effect; nearly all actives have a fitted effect of over 70% in size
Target sequence (P83916 whole entry, looked up): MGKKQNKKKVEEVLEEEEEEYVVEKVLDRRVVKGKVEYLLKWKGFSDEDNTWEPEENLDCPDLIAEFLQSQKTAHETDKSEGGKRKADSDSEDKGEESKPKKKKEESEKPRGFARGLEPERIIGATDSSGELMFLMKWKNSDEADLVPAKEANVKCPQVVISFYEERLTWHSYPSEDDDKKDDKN
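Compound inhibition of the preformed complex between 50 nM HP1-beta and 50 nM biotinylated H3K9me3 peptide was read by AlphaScreen. Buffer was PBS pH 7.4 with 0.01% Tween-20. Incubations ran 30 min at room temperature, with 10 ug/mL donor/acceptor beads.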
CtBP-E1A inh: CtBP/E1A binding inhibition | AlphaScreen GST-E1A/His-CtBP binding, 1536-well; hits give low values | activity change, % (concentration not given with the values) | 340,000 compounds, 0.49% hits | AID 651724; in the data active = activity change below about -65%; inconclusive = mostly about -30% to -63%; also: % is scaled to controls: 0 for no effect and ±100 for the full control effect
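In 5 uL wells, 23 nL compound meets equimolar GST-E1A and His-CtBP (5X stock 125 nM each) for 2 h, 37 °C. Beads (5X, 50 ug/mL) then 1 h, 37 °C, dark.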
* marks the source's active call; other numbers are inactive results; ? = inconclusive; / = not tested or not shown; [ ] = dose if it differs, or a comment. A selection: hits, their analogues and other compounds. The true share with any hit is near 10%. Unless noted, calls follow the shape of the dose curve; as a rule, active = well fitted inhibition curve with a large enough effect; inconclusive = small, poorly fitted or top-dose-only effect; inactive = no such curve, though single readings can be large or run the other way.

SMILES	G9a inh	BAZ2B block	Six1-Eya2 blk	JMJD2A Tudor	HP1b binding inh	CtBP-E1A inh
COc1cc(NC(=O)CN2CCN(CC(=O)Nc3ccc(F)cc3)CC2)cc(OC)c1	-4.1%[59 µM]	0.5%	/	-5.5%	12.5%[57 µM]	/
Cc1ccc(-c2cc(C(=O)N3CCCCC3)c3ccccc3n2)cc1C	-3.1%	16.9%[57.1 µM]	-4.9	-5.1%	36.3%	-11.1
CC1=NN(c2ccccc2)C(=O)/C1=C/c1cccs1	31.6µM*	15.8µM*	-6.9	39.8µM*	?	-4.0
COc1ccc(-n2c(Cc3ccccc3)nnc2SCc2ccc([N+](=O)[O-])cc2)cc1	50.1µM*	?	-5.6	?	-13.8%	-11.4
CCCN1C(=O)C(O)(CC(=O)c2cccc(OC)c2)c2ccccc21 (stereo unspecified)	-39.4%[12.7 µM]	56.2µM*	7.3	?	-39.0%	5.3
COc1cccc(CN2CC(C(=O)NCCc3ccc(C)o3)CCC2=O)c1 (stereo unspecified)	39.8µM*	-20.5%	-1.8	-16.6%	-6.9%	2.2
O=[N+]([O-])c1c(Nc2cccc(O)c2)cc(Cl)c2nonc12	44.7µM*	?	?	?	-15.3%	-20.2
CCS(=O)(=O)Nc1ccc(-c2cn3ccsc3n2)cc1	20.3%[59 µM]	-5.8%	/	-16.2%	12.4%[57 µM]	/
CCCCC(=O)Nc1ccc(Cl)cc1F	/	/	-0.6	/	/	1.9
CCOc1cc(/C=C/c2nc3cc(C)c(C)cc3s2)ccc1OCC(=O)N1CCOCC1	12.6µM*	-24.7%	8.4	-14.1%	11.0%	13.3
COc1ccc(OC)c(NC(=O)Cn2c(CCC(=O)O)ccc2-c2cccs2)c1	?	?	-5.6	-30.5%	8.3%	-5.8
CN1CCN(C(=O)/C(=C/c2cn(C)c3ccccc23)NC(=O)c2ccccc2)CC1	/	-9.8%	-4.3	-12.7%	2.9%	-5.4
COc1ccc(C(=O)N2CCN(c3ccc(F)cc3)CC2)cc1S(=O)(=O)NC1CC1	24.0%[12.7 µM]	0.6%	-1.0	-6.4%	20.1%	/
CCOC(=O)C=C(C(=O)OCC)C(=O)OCC	12.6µM*	-2.7%	23.4	-6.5%	?	0.0
Cn1c(=O)c2[nH]c(CN3CCCCC3)nc2n(C)c1=O	/	/	0.3	3.98µM*	?	3.4
COCCn1c(SC(C)C(=O)Nc2ccc(Cl)cn2)nnc1-c1ccncc1 (stereo unspecified)	-5.0%	-18.4%	2.7	-9.7%	28.5%	-18.9
COc1cccc(C(=O)/C=C/Nc2ccc(S(=O)(=O)Nc3cc(OC)nc(OC)n3)cc2)c1	79.4µM*	?	?	-20.2%	15.5%	-28.9
O=C(NNC(=S)Nc1ccccc1)c1ccncc1	?	-7.8%	-0.5	-4.1%	12.1%	-0.8
COc1ccc(/C=N/NC2=NCCCCC2)cc1	28.2µM*	-2.7%	6.5	-12.9%	44.7%	5.1
C=CCNC(=O)c1ccc(C2SCC(=O)N2Cc2ccccc2)cc1 (stereo unspecified)	50.1µM*	-16.5%	0.3	-2.1%	27.0%	-3.3
Cc1ccc(N=Cc2c(O)ccc3ccccc23)cc1F	1.26µM*	6.7%	0.8	56.2µM*	-0.2%	11.9
Cc1ccc(S(=O)(=O)CNC(=O)c2ccccc2)cc1	?	-33.8%	2.3	1.2%	66.3%	-0.9
Cc1ccc([C@@H]2CC(=O)[C@@H]3CN(S(=O)(=O)c4ccccc4C)[C@H](c4ccc(Cl)cc4)C[C@@H]3N2S(=O)(=O)c2ccc(C)cc2)cc1	/	/	0.7	/	/	4.1
Clc1ccc2c(c1)NC(c1ccncc1)=NC(c1cccs1)=N2	28.2µM*	?	/	?	-5.0%	/
O=C(Cc1ccccc1)N/N=C/c1ccc(OC(=O)/C=C\c2ccco2)cc1	?	-0.5%	?	0.0%	21.3%	-65.3*
SMILES	G9a inh	BAZ2B block	Six1-Eya2 blk	JMJD2A Tudor	HP1b binding inh	CtBP-E1A inh
CNC(=O)c1cc(Cl)c(OC)c(OC)c1	7.94µM*	-0.9%	-5.9	-34.9%	?	2.7
COc1ccc(Oc2ncc3nc(-c4ccc(OC)cc4)c(=O)n(C)c3n2)cc1	11.2%[0.501 µM]	/	/	/	/	/
CC(C)Sc1oc(-c2ccco2)nc1S(=O)(=O)c1ccccc1	?	-2.4%	11.5	-11.3%	74.4%	43.0
CCCCN1C(=O)N(C)C2NC(=O)NC21 (stereo unspecified)	0.4%[12.7 µM]	-22.6%	5.0	-7.3%	27.2%	6.9
Cc1ccc(CNc2ccc(N3CCOCC3)c(Cl)c2)cc1	/	39.8µM*	-29.4	?	?	-14.1
CCN(CC)S(=O)(=O)c1ccc(N2CCOCC2)c(NS(=O)(=O)c2cccs2)c1	4.0%[2.33 µM]	12.1%	2.8	1.4%	41.0%	6.8
CC(C)(C)c1ccc(NC(=O)COC(=O)c2ccc(CN3CCCC3=O)cc2)cc1	8.2%[12.7 µM]	5.5%	-0.1	-16.4%	19.7%	-8.2
Cc1oc2ccc(O)c(CN(C)Cc3ccccc3)c2c1C(=O)Nc1cccc(Cl)c1C	-0.9%[59 µM]	-4.6%	/	-10.1%	15.8%	/
C/C=C/C=C/C(=O)N1CC[C@]23c4ccccc4N[C@H]4N(C)c5cccc6c5[C@]42CCN([C@H]6C2OC2(C)C)[C@H]13 (stereo partly specified)	?	50.1µM*	-18.9	50.1µM*	-32.4%	0.7
Cc1ccc(NC(=O)CSc2nnc(-c3cccs3)n2Cc2ccco2)cc1	/	?	-10.1	?	-8.2%	-9.4
CCOC(=O)c1cnn(-c2ccc(C(=O)Nc3ccc(C(C)=O)cc3)cc2)c1N	0.2%[59 µM]	-1.0%	/	-6.7%	34.9%	/
O=C(CCS(=O)(=O)c1cc2c3c(c1)CCN3C(=O)CC2)Nc1cccc(Br)c1	?	2.2%	/	79.4µM*	17.4%	/
CCN(CC)S(=O)(=O)c1ccc(C(=O)N2CCN(C(=O)c3ccco3)CC2)cc1	-2.1%[12.7 µM]	-2.7%	-1.3	-3.0%	37.0%	5.5
C/C(=N\NC(=O)c1ccc2ccccc2c1)c1cccs1	36.8%	-14.7%	7.9	-16.4%	43.7%	3.1
O=C(CN1CCCC1)Nc1ccc(OCc2ccccc2)cc1	?	-17.0%	1.6	-13.0%	14.9%	/
Cc1ccc(CNCc2ccccc2)s1	-34.2%[59 µM]	-5.7%	/	-5.6%	51.9%	/

Screens: PubChem, National Center for Advancing Translational Sciences (NCATS)
